From PubChem BioAssay (NCI) come the findings set out here.

This is part of a sample that, as a whole, favours compounds with a hit. Of some 83,000 tested, about 20% had one in any assay.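 Treatment: one concentration, 48 hours, 96-well format. Scoring: percent growth, with anything below 10 considered active.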 Unmarked numbers belong to inactive results. Active and inactive are the calls of the source.

Test systems include RPMI-8226 leukemia; OVCAR-8 ovarian; OVCAR-4 ovarian; SK-OV-3 ovarian; IGROV1 ovarian; OVCAR-3 ovarian; HS 578T breast; NCI/ADR-RES ovarian; T-47D breast; OVCAR-5 ovarian.
Common to all, as to test: NCI-60 one-dose screen, 48 h (100 = growth as untreated, 0 = no growth, -100 = all killed)
Common to all, as to conditions: 10 µM unless noted

For `CCOC(=O)C1CCN(S(=O)(=O)/N=C2/NC(=O)NC2=C(Cl)Cl)CC1`, the growth with RPMI-8226 leukemia is 6.17% (active); with OVCAR-8 ovarian it was 21.4%; with OVCAR-4 ovarian, 80%; in the assay with SK-OV-3 ovarian, 70.9%; with IGROV1 ovarian, -54.4% (active); in the assay on OVCAR-3 ovarian it was -81.2% (active). Also, the growth is 24.1% with HS 578T breast, 68.6% in the assay on NCI/ADR-RES ovarian and 55% with T-47D breast.
Consider `CCc1n(Cc2ccc3ccccc3c2)c2ccccc2[n+]1Cc1ccc2ccccc2c1`, for which the growth in the assay with RPMI-8226 leukemia was 13.5%; in the assay with OVCAR-8 ovarian, 55.1%; in the assay on OVCAR-5 ovarian, 75.7%; with OVCAR-4 ovarian, 18.3%; with IGROV1 ovarian, 45.8%; in the assay with OVCAR-3 ovarian, 34.3%. For the same molecule, the growth in the assay on HS 578T breast is 82.7%; in the assay on NCI/ADR-RES ovarian it was 105%; in the assay with T-47D breast, 25.4%.
Regarding `Cc1cnc(-c2ccc(-c3ccc(NC(=O)Nc4c(F)cc(F)cc4F)cc3F)c3c2C(=O)NC3)[nH]1`, the growth was 22.2% in the assay with RPMI-8226 leukemia; 39% with OVCAR-8 ovarian; -16.5% (active) in the assay on OVCAR-4 ovarian; 49.6% in the assay on SK-OV-3 ovarian; 33% in the assay on IGROV1 ovarian; -34% (active) with OVCAR-3 ovarian. The growth in the assay with HS 578T breast was -5.61% (active); with NCI/ADR-RES ovarian, 72.4%; in the assay on T-47D breast, 73.6%.
Regarding `O=C1CS/C(=N/c2nnc(-c3ccc(O)cc3)s2)N1`, the growth is 101% with RPMI-8226 leukemia; 109% in the assay on OVCAR-8 ovarian; 103% in the assay on OVCAR-5 ovarian; 110% with OVCAR-4 ovarian; 107% with IGROV1 ovarian; 107% in the assay on OVCAR-3 ovarian. The growth in the assay on HS 578T breast was 95.4%; with NCI/ADR-RES ovarian, 99.3%; with T-47D breast, 75.3%.
Regarding `Cc1c(Cl)cccc1NC(=O)c1sc2nc3c(cc2c1N)CN(Cc1ccccc1)CC3`, the growth is 54.8% with RPMI-8226 leukemia; 64.2% in the assay with OVCAR-8 ovarian; 75.1% with OVCAR-5 ovarian; 62.4% in the assay on OVCAR-4 ovarian; 52.2% in the assay with IGROV1 ovarian; 0.716% (active) in the assay on OVCAR-3 ovarian. The growth in the assay with HS 578T breast was 28.6%; in the assay with NCI/ADR-RES ovarian, 41.4%; in the assay with T-47D breast, 56.8%.
In the case of `Cc1ccc(C(=O)O)o1`, the growth was 114% with RPMI-8226 leukemia; 108% with OVCAR-8 ovarian; 105% with OVCAR-5 ovarian; 100% with OVCAR-4 ovarian; 102% in the assay with IGROV1 ovarian; 103% in the assay with OVCAR-3 ovarian. The growth with HS 578T breast was 118%; in the assay on NCI/ADR-RES ovarian it was 101%; with T-47D breast, 102%.
Regarding `COc1cc(/C=C/CO)cc(OC)c1O[C@@H]1O[C@H](CO)[C@@H](O)[C@H](O)[C@H]1O`, the growth in the assay with RPMI-8226 leukemia is 99.3%; in the assay with OVCAR-8 ovarian, 98.8%; in the assay with OVCAR-5 ovarian it was 92.4%; in the assay on OVCAR-4 ovarian, 100%; in the assay with IGROV1 ovarian it was 104%; in the assay with OVCAR-3 ovarian, 108%. In addition, the growth is 96.4% in the assay on HS 578T breast, 106% in the assay on NCI/ADR-RES ovarian and 93.1% in the assay with T-47D breast.
Take `COc1ccc(C(=O)c2cc(F)c(F)c(OC)c2F)cc1OC(=O)CCl`: the growth is 37.2% in the assay on RPMI-8226 leukemia; 51.1% in the assay on OVCAR-8 ovarian; 103% with OVCAR-5 ovarian; 81.7% in the assay with OVCAR-4 ovarian; 43.7% in the assay on IGROV1 ovarian; 13.7% in the assay on OVCAR-3 ovarian. The growth is 65.4% in the assay with HS 578T breast, 14.3% in the assay with NCI/ADR-RES ovarian and 44.1% with T-47D breast.
On to `C=CCn1c(SCC(=O)Nc2ccc(C(=O)/C=C/c3cc(OC)c(OC)c(OC)c3)cc2)nnc1-c1ccccc1`, for which the growth was 5.73% (active) in the assay with RPMI-8226 leukemia; 86.8% with OVCAR-8 ovarian; 128% in the assay on OVCAR-5 ovarian; 111% in the assay with OVCAR-4 ovarian; 86.9% with IGROV1 ovarian; 82.3% in the assay on OVCAR-3 ovarian. In addition, the growth is 102% with HS 578T breast, 102% in the assay on NCI/ADR-RES ovarian and 78.8% with T-47D breast.
On to `CSc1nc(-c2cccs2)c2c(N)[nH]nc2n1`, for which the growth in the assay on RPMI-8226 leukemia is 112%; in the assay with OVCAR-8 ovarian, 102%; with OVCAR-5 ovarian it was 106%; in the assay on OVCAR-4 ovarian, 108%; in the assay with IGROV1 ovarian, 111%; with OVCAR-3 ovarian it was 109%. The growth in the assay with HS 578T breast is 106%; in the assay with NCI/ADR-RES ovarian, 102%; in the assay with T-47D breast, 90.3%.
As for `CC(=O)c1ccc(NC(=O)CSc2nnc(-c3cc(-c4ccc(Cl)cc4)nc4ccccc34)o2)cc1`, the growth in the assay on RPMI-8226 leukemia was 25.5%; in the assay with OVCAR-8 ovarian, 82%; with OVCAR-5 ovarian it was 96.7%; in the assay with OVCAR-4 ovarian, 71.1%; in the assay with IGROV1 ovarian it was 92.7%; in the assay with OVCAR-3 ovarian, 107%. In addition, the growth in the assay with HS 578T breast was 110%; in the assay on NCI/ADR-RES ovarian, 83.2%; in the assay with T-47D breast, 79.1%.
Take `COc1ccc2c(c1)Oc1nc(N)c(C#N)c(N)c1C2Sc1ccc(SC)cc1` (stereo unspecified): the growth in the assay with RPMI-8226 leukemia is 2.48% (active); in the assay on OVCAR-8 ovarian it was 21.2%; with OVCAR-5 ovarian it was 112%; in the assay on OVCAR-4 ovarian it was 37.2%; in the assay with IGROV1 ovarian, 0.493% (active); in the assay on OVCAR-3 ovarian, -63.3% (active). The growth in the assay with HS 578T breast is 67.7%; with NCI/ADR-RES ovarian it was 62.9%; with T-47D breast it was -7.13% (active).
Consider `COc1ccc(-c2nnc(N3CCN(C(=O)CN4CCN(c5ccccc5)CC4)CC3)nc2-c2ccc(OC)cc2)cc1`, for which the growth in the assay with RPMI-8226 leukemia is -58.3% (active); with OVCAR-8 ovarian it was 42%; in the assay with OVCAR-5 ovarian, 78.6%; in the assay on OVCAR-4 ovarian it was 24.4%; in the assay with IGROV1 ovarian, 34.3%; in the assay with OVCAR-3 ovarian, 33.8%. Further, the results for the growth in the assay on HS 578T breast, with NCI/ADR-RES ovarian and in the assay on T-47D breast were 55.4%, 42.1% and 16.8%, respectively.
Turning to `CC(=O)c1ccc(NC(=O)CSc2nnc(-c3cc(-c4ccc(C)cc4)nc4ccccc34)o2)cc1`, the growth with RPMI-8226 leukemia was 7.74% (active); in the assay with OVCAR-8 ovarian, 49.3%; with OVCAR-5 ovarian it was 101%; in the assay on OVCAR-4 ovarian it was -12.5% (active); with IGROV1 ovarian, 57.3%; with OVCAR-3 ovarian, 77.4%. Besides, the growth in the assay with HS 578T breast was 23.3%; in the assay with NCI/ADR-RES ovarian it was 60.2%; in the assay on T-47D breast, 44.8%.
